# PI5P4Ka inh: PI5P4K alpha (human) kinase inhibition | P48426 | PI5P4Kalpha enzyme, ADP-Glo luminescence, 60 min; hits give low values | max response, % | 330,000 tested, 1.2% active | AID 652105; active = max response of -50% or lower; inconclusive = between -30% and -50%; inactive = -30% or higher; also: value at the top dose of about 77 µM
#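 Luminescence from ADP-Glo served as readout of PI5P4Kalpha activity in a qHTS format. Reaction: enzyme, substrate, compound, ATP at 5 microM final, 60 min at RT.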
# JMJD2A Tudor inh: blocks the human JMJD2A Tudor domain | Potency, µM (titrated, usually from 114 µM), actives largely listed as inhibitors | 390,000 tested, 4.4% active | AID 504339 | AlphaScreen JMJD2A-Tudor / H3K4me3 peptide binding; also: nearly all actives have a fitted effect of over 50% in size
# G9a block: G9a (human) methyltransferase inhibition | Potency, µM (titrated, usually from 102 µM), usual class: inhibitors | 350,000 tested, 8.8% active | G9a H3K9 monomethylation, AlphaScreen, 2 h; also: nearly all actives have a fitted effect of over 75% in size
#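 Compounds were preincubated with 20 nM G9a for 15 min, after which biotinylated H3K9 peptide (500 nM) and SAM (20 uM) started a 2 h room-temperature reaction. Monomethylated product was quantified by antibody-based AlphaScreen chemiluminescence.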
# PLK1 PBD block: PLK1 (human) polo-box domain binding inhibition. 360,000 tested, 2.8% active. Plk1 PBD binding of FITC phosphopeptide, fluorescence polarization. Potency, µM, actives largely listed as inhibitors. AID 720504. P53350; also: series mostly up to about 57 µM; nearly all actives have a fitted effect of over 65% in size
# Target sequence (P53350 whole entry, looked up, the tested form may be a part): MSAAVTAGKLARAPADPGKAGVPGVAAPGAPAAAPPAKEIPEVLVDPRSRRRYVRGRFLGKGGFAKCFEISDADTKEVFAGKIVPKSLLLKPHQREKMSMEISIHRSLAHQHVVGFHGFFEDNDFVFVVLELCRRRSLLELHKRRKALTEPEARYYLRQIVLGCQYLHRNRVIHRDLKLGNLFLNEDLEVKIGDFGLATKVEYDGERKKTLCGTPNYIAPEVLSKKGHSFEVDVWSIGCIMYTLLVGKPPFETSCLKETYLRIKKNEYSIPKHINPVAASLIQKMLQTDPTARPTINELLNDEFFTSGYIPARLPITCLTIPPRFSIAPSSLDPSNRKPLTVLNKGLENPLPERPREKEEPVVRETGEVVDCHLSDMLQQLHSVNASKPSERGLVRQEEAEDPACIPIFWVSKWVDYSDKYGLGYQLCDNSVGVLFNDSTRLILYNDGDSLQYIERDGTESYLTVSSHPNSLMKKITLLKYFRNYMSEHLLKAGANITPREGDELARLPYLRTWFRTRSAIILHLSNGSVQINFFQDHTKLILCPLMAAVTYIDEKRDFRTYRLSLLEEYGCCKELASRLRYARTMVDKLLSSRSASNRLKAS
# BAZ2B inh: blocks human BAZ2B | 360,000 tested, 4.4% active | AID 504333 | AlphaScreen BAZ2B-H3K14Ac peptide displacement | Potency, µM (top dose mostly 114 µM), actives largely listed as inhibitors; also: nearly all actives have a fitted effect of over 60% in size
#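 Compounds, titrated to a top concentration of 110 uM, were incubated 30 min at room temperature with preformed BAZ2B/acetyl-K14 H3 peptide complex (50 nM each). Proximity signal was measured by AlphaScreen after 20 min with beads.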
# HP1b chromo inh: HP1-beta chromodomain-methylated histone interaction inhibition; P83916; AlphaScreen HP1-beta / biotin-H3K9me3 peptide binding; Potency, µM (series often up to 114 µM), hits mostly inhibitors; 390,000 tested, 0.56% active; also: nearly all actives have a fitted effect of over 70% in size
#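 Compound inhibition of the preformed complex between 50 nM HP1-beta and 50 nM biotinylated H3K9me3 peptide was read by AlphaScreen. Buffer was PBS pH 7.4 with 0.01% Tween-20. Incubations ran 30 min at room temperature, with 10 ug/mL donor/acceptor beads.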
# A number is an active result; 0 = inactive; ? = inconclusive; - = no result shown; [ ] = another dose, or the depositor's remark. This is a sample that favours compounds with a hit; in the whole collection about 12% have one here. Unless noted, calls follow the shape of the dose curve; as a rule, active = well fitted curve in the direction sought with a large enough effect; inconclusive = small, poorly fitted or top-dose-only effect, or another doubt; inactive = no such curve, though single readings can be large; an effect the other way counts as inactive or inconclusive.
SMILES,PI5P4Ka inh,JMJD2A Tudor inh,G9a block,PLK1 PBD block,BAZ2B inh,HP1b chromo inh
COc1ccc(CN2C(=O)CSCC2(C)C(=O)Nc2c(C)cccc2C)cc1 (stereo not drawn),0,-,-,0,-,-
CCn1cnc2cc(NCc3ccc(OC)cc3)ccc21,-,0,8.9µM,0,?,0
Oc1ccccc1CN1CCCN(Cc2ccccc2O)C1,0,0,0,0,0,0
C=C(C)CNC(=S)Nc1sc2c(c1C(=O)OCC)CC(C)(C)OC2,0,?,14µM,19µM,0,0
CCC(C)[C@H](NS(=O)(=O)c1ccc(C)cc1)C(=O)N1CCC(C(=O)N2CCC(C(=O)OC)CC2)CC1 (stereo partly drawn),0,0,-,0,0,0
COc1ccc(Oc2nc(C)cc(C)c2C#N)cc1,-,0,0,0,0,0
N#CCc1nn2c3c(cnc2c1C#N)C(=O)CCC3,0,0,45µM,0,0,0
NC(=O)c1cccnc1Oc1ccc(Cl)cc1,0,0,-,0,0,0
COc1ccc(N2CCN(C(=O)COC(=O)c3ccc(C)o3)CC2)cc1,0,0,50µM,0,0,0
CCN(Cc1ccccc1)C(c1cc2ccc(C)cc2[nH]c1=O)c1nnnn1CCOC (stereo not drawn),0,0,35.5µM,0,0,0
CSc1ncc(C(=O)Nc2cccc(C)c2C)c(C)n1,0,0,0,0,0,0
CCCCN(CCCNC(=O)c1ccc2c(c1)NC(=O)CN2C)c1ccccc1,0,-,-,0,-,-
Cc1ccc(S(=O)(=O)N(C)C)cc1NC(=S)Nc1cccc2ccccc12,0,0,?,15µM,0,0
CC1CCN(c2ccc(S(=O)(=O)N3CCC(C)CC3)cc2N)CC1,0,0,0,0,0,0
Cc1ccc2c(c1)N(C)/C(=C/c1cccc[n+]1CCO)S2,0,?,32µM,0,0,0
Cc1cc(F)ccc1NCc1cccnc1,0,0,0[12.7 µM],?,0,?
CCOC(=O)c1sc(=S)n(-c2ccccc2)c1N,0,0,?,0,0,?
C/C(=N\NC(=O)C(C)Oc1ccc([N+](=O)[O-])cc1)c1ccccn1 (stereo not drawn),-,56.2µM,0,0,25.1µM,0
CC(=O)c1ccc(N=Nc2ccc(C)cc2)cc1,0,7.94µM,7.94µM,0,7.94µM,?
CCOC(=O)Cc1csc(NC(=O)/C=C/c2ccc(Br)o2)n1,0,0,50µM,0,0,0
COc1ccc(-c2cc(-c3ccco3)[nH]c(=O)c2C#N)cc1,0,?,-,0,56µM,0
CCCC(=O)Nc1sc2c(c1C(=O)OCC)CC(C)(C)OC2,0,0,0[12.7 µM],0,0,0
FC(F)(F)c1ccccc1N/N=C/c1cccnc1,0,0,?,0,0,0
Brc1ccc(CNc2nc3ccccc3n2CCN2CCCCC2)cc1,0,0,44.7µM,0,?,0
CCOC(=O)c1c(C)oc2c1c(C(c1ccncc1)N1CCOCC1)c(O)c1ccccc12 (stereo not drawn),0,?,?,11µM,14µM,71µM
SMILES,PI5P4Ka inh,JMJD2A Tudor inh,G9a block,PLK1 PBD block,BAZ2B inh,HP1b chromo inh
CN(C)/C=C/C(=O)c1ccc2noc(-c3ccccc3)c2c1,-70,?,0,0,?,0
COc1ccc(C2(c3ccc(OC)cc3)NC(=O)N(CC(=O)N(C)C3CCC(C)CC3)C2=O)cc1 (stereo not drawn),0,0,0[2.33 µM],0,0,0
Cc1cccc(-n2nc3c(c2NC(=O)c2ccco2)CSC3)c1C,-,50µM,40µM,?,0,0
CN(C)c1ccc(CN(C(=O)COc2ccc(Br)cc2)C2CCS(=O)(=O)C2)cc1 (stereo not drawn),-,39.8µM,50.1µM,0,44.7µM,0
O=C(COc1ccc2c(c1)oc(=O)c1ccccc12)NC(Cc1ccc(Cl)cc1)C(=O)O (stereo not drawn),0,0,-,0,0,0
CCN1C(=O)N/C(=C/c2ccc(C)o2)C1=O,0,0,?,0,0,0
Cc1ccccc1CSc1nnc(-c2ccccn2)n1C,0,0,0,0,79.4µM,0

# Screening results as filed in PubChem BioAssay.
